Reference: PubChem BioAssay (NCATS)
Unmarked numbers belong to inactive results. Results filed as inconclusive are left out. Activity calls are given as the source filed them. Unless noted, calls come from the whole dose curve; as a rule, active = well fitted curve in either direction with a large enough effect (not every such curve was filed as active); inconclusive = small, poorly fitted or top-dose-only effect, or another doubt; inactive = flat fitted curve, though single readings scatter.

Assays:
[1] = AP1 Signaling Pathway (AID 357); details: ME-180 AP-1-bla reporter, EGF-induced, beta-lactamase ratio, 5 h; at 17.2 µM (top of the series) unless noted;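 note: ME-180 reporter cells stimulated with EGF at its EC50 level; % is set by controls: 0 for no effect and ±100 for the full control effect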
Summary of the method: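 A ratiometric CCF4 readout (405 nm excitation; 460 and 530 nm emission) quantified AP-1-driven beta-lactamase in ME-180 cells after 5 h with compound and EC50 EGF; AC50 values were derived for activators and inhibitors.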

[2] = NFAT Signaling Pathway (AID 444); details: Jurkat NFAT-bla M1, carbachol, beta-lactamase ratio, 5 h; at 17.2 µM (top of the series) unless noted;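 note: carbachol stimulus at about its EC50 of 1 µM final; % is set by controls: 0 for no effect and ±100 for the full control effect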
Summary of the method: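 Jurkat cells carrying an NFAT-driven β-lactamase reporter and co-transfected muscarinic M1 receptor were treated with compound plus carbachol (1 uM final, an EC50 level) for 5 h at 37 °C. CCF4 loading followed for 1 h at RT; 460/530 nm ratio gave %activity.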

[3] = Stat Signaling Pathway (AID 446); details: ME-180 SIE beta-lactamase reporter, IL-6 stimulated, 5 h; at 17.2 µM (top of the series) unless noted;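 note: ME-180 cervical cancer cells given 40 pM IL-6 alongside compound; SIE-controlled beta-lactamase reporter measured as 460/530 nm FRET emission ratio; % is set by controls: 0 for no effect and ±100 for the full control effect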
Summary of the method: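 Normalization used AC90 stimulation (300 pM IL-6) and AC90 inhibition (125 nM pan-JAK inhibitor at 40 pM IL-6). The underlying signal is SIE-driven beta-lactamase in ME-180 cells after 5 h IL-6 exposure with compound.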

[4] = target: Glucocorticoid receptor (Homo sapiens) (UniProt P04150); assay: GR-GFP Redistribution (AID 450;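 active = compounds whose dose series gives a full or clear partial fitted curve of increased nuclear translocation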; note: potency is the fitted concentration of half-maximal effect)
[5] = qHTS Assay for Identification of Small Molecule Agonists for Hypoxia Response Element Signaling Pathway (AID 914; active = well fitted activation curve with a large enough effect in the signal ratio, with a control signal flat, not every such curve was filed as active; the % refers to the signal ratio; note: potency is the fitted concentration of half-maximal effect; for activation: % of control where 0% means no effect); details: ME-180 (cervical carcinoma) HRE-bla reporter, beta-lactamase ratio, CoCl2, 17 h; activation: hits give high values
Summary of the method: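 HRE-bla ME-180 cells with beta-lactamase reporter under hypoxia response element, compounds with EC50 CoCl2 for 17 hours at 37 C. CCF4 substrate, 460nm/530nm emission ratio gave %Activity; AC50 from titration series.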

Chain of Glucocorticoid receptor (Homo sapiens) (P04150 whole entry, looked up): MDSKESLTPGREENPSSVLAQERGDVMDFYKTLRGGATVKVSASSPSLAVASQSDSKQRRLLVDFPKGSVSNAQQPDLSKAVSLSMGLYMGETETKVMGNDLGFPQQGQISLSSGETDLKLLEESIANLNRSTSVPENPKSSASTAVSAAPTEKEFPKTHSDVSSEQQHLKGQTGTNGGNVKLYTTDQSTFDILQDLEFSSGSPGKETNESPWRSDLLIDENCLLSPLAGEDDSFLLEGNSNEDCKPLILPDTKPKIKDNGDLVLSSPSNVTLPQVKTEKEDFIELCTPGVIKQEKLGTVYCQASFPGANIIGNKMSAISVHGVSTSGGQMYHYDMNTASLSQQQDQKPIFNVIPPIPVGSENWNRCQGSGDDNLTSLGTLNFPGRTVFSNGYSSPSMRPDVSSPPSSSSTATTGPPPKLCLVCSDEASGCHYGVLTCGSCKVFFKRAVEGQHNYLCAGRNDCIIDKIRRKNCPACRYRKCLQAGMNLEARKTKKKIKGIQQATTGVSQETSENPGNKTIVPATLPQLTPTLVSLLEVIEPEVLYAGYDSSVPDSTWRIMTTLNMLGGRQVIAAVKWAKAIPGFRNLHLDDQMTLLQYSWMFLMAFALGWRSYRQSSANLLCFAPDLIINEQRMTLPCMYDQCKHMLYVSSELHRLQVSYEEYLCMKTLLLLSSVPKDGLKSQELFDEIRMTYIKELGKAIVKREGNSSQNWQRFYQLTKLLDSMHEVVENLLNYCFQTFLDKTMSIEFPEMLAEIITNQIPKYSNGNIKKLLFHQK

| SMILES | activity change, negative = inhibition [1] | activity change, negative = inhibition [2] | activity, negative = inhibition [3] | Potency [4] | activation [5] | Potency [5] |
| --- | --- | --- | --- | --- | --- | --- |
| Cc1sc(-n2c(C)ccc2C)c(C#N)c1C | -5.35% | -9.11% | 0.959% | > 20.6 µM | 5.91% | – |
| Cn1ccnc1SCCC#N | -0.27% | -6.48% | 5.85% | > 20.6 µM | 14% | – |
| CC(=O)N1CC=C2C(C#N)=C(N)C(C#N)(C#N)[C@H](c3ccoc3)[C@H]2C1 | 8.44% | -12.2% | 10.5% | > 20.6 µM | -26.3% | – |
| CCN(CC)Cc1c(O)ccc2c(C)c(CC(=O)OC)c(=O)oc12 | 14.2% | 25.4% | 8.46% | > 20.6 µM | – | 10 µM (active) |
| NC(=O)CSc1nc(N)c2c3c(sc2n1)CCCCC3 | -2.28% | -8.37% | -4.35% | > 20.6 µM | -10.3% | – |
| Cc1cc(C)c(S(=O)(=O)O)c(C)n1 | 6.1% | -2.21% | 6.56% | > 20.6 µM | 11.7% | – |
| CCN(CC)CCNc1ncnc2c1[nH]c1ccc(OC)cc12 | 7.05% | -11.4% | 3.82% | > 20.6 µM | 2.09% | – |
| O=C(NC1CCCCC1)[C@H](O)[C@@H](O)C(=O)NC1CCCCC1 | 8.04% | 0.354% | 4.25% | > 20.6 µM | 12.1% | – |
| Cc1cc(C)nc(NC2=NCC(=O)N2c2ccc(Cl)cc2)n1 | 0.0978% | -13.8% | 5.94% | > 20.6 µM | 16.5% | – |
| COc1ccc2c(c1OC)C(=O)OC2c1c(O)nc(SC)n(-c2ccccc2)c1=O (stereo not given) | -1.4% | -5.89% | -3% | > 20.6 µM | 1.25% | – |
| Cc1ccc(-n2c(SCC(=O)NCc3ccco3)nc3nc4c(cc3c2=O)COC(C)(C)C4)cc1 | -7.85% | -16.8% | -3.2% | > 20.6 µM | -23.6% | – |
| Cc1ccc(C(=O)/C=C/Nc2cccc(O)c2)cc1 | 10.4% | 1.57% | -17.8% | > 20.6 µM | – | 10 µM (active) |
| COc1ccc(C(=O)C2CCCCC2=O)cc1 (stereo not given) | 2.34% | -0.888% | 8.28% | > 20.6 µM | 5.32% | – |
| Cc1cc(C)nc(N(C#N)CN2C(=O)c3ccccc3C2=O)n1 | 2.24% | -1.49% | 0.344% | > 20.6 µM | 12.2% | – |
| CSc1cc(C)nc(N(C)C(C)=O)n1 | 16.9% | -4.07% | -0.18% | > 20.6 µM | 14.1% | – |
| CCc1nc(NCC2CCCO2)c(C#N)c2c1COC(C)(C)C2 (stereo not given) | -25.1% | -16.2% | -2.2% | > 20.6 µM | -11.3% | – |
| COc1ccc(CNC(=O)c2c(C)cc(=O)oc2C)cc1OC | 13.7% | 13.8% | 9.9% | > 20.6 µM | 12.6% | – |
| COC(=O)C1=C(N)Oc2cc(C)oc(=O)c2C1c1ccncc1 (stereo not given) | -9.84% | 4.62% | 0.284% | > 20.6 µM | 12.2% | – |
| CC(C)OC(=O)C(CC(=O)O)NCc1ccccc1 (stereo not given) | -7.38% | 10.6% | 5.04% | > 20.6 µM | 19.8% | – |
| COc1cccc(Cn2c(Oc3ccccc3)nc3c2c(=O)n(C)c(=O)n3C)c1 | -23.1% | -10.8% | -11.1% | > 20.6 µM | -17.4% | – |

| SMILES | activity change, negative = inhibition [1] | activity change, negative = inhibition [2] | activity, negative = inhibition [3] | Potency [4] | activation [5] | Potency [5] |
| --- | --- | --- | --- | --- | --- | --- |
| COc1ccc(C2=Nn3c(nnc3-c3ccccn3)SC2)cc1OC | -18.1% | 23.1% | -0.925% | > 20.6 µM | -20.2% | – |
| Cc1cc(/C=N\O)c(C)n1-c1ccncc1 | 0.0567% | 23.9% | -5.06% | > 20.6 µM | 1.93% | – |
| CN1C(=O)c2ccc(N(C)C)cc2C1=O | 1.85% | -12.3% | 1.02% | > 20.6 µM | 14.5% | – |
| Cc1nn(-c2ccccc2)c2c1C(=O)NC(=O)C(C)(C)C2 | -3.8% | 0.783% | 3.56% | > 20.6 µM | -11.1% | – |
| O=C1C(=O)N(Cc2cccnc2)C(c2ccccn2)/C1=C(/O)c1ccccc1 (stereo not given) | -5.8% | -4.6% | 4.87% | > 20.6 µM | 2.14% | – |
| Cc1cc(C(F)(F)F)c(C#N)c(SCC(=O)NC2CC2)n1 | 19.7% | -9.19% | 1.05% | > 20.6 µM | 16.3% | – |
| CCN1CCCC1Cn1cnc2c([nH]c3ccc(C)cc32)c1=O (stereo not given) | -6.04% | 8.74% | 3.87% | > 20.6 µM | 9.56% | – |
| CC(C)OCCCNc1ncnc2c1cnn2-c1ccccc1 | -19.6% | 12.4% | -0.244% | > 20.6 µM | -23.4% | – |
| CCOc1ccc(/C(O)=C2/C(=O)C(=O)N(CCN(C)C)C2c2ccccc2)cc1Cl (stereo not given) | 8.45% | 1.62% | 7.84% | > 20.6 µM | 2.13% | – |
| Fc1ccc(-c2cnc[nH]2)cc1 | 3.07% | -3.45% | -3.45% | > 20.6 µM | 14% | – |
| COc1ccccc1NC(=O)Nc1nnc(C(C)C)s1 | -4.89% | 20.9% | -3.37% | > 20.6 µM | 10.4% | – |
| Cn1c(NCCCO)nc2c1c(=O)n(Cc1ccccc1F)c(=O)n2C | -2.43% | 8.23% | -2.21% | > 20.6 µM | -5.37% | – |
| Cc1cc(Cl)ccc1OCC(=O)OC(C)C(=O)N(C)C (stereo not given) | 3.68% | 17.7% | -3.58% | > 20.6 µM | -0.0413% | – |
| COc1ccc(C2CC(C(F)(F)F)n3ncc(C(=O)Nc4cccc(O)c4)c3N2)cc1OC (stereo not given) | -24.1% | -0.0394% | -21.1% | > 20.6 µM | -22.3% | – |
| O=C1c2ccccc2C(=O)N1CC1c2ccccc2CCN1C(=O)N1CCOCC1 (stereo not given) | -3.7% | -0.0702% | 1.92% | > 20.6 µM | 4.7% | – |
| CN1CCN(c2c3c(c(C#N)c4nc5ccccc5n24)CCCC3)CC1 | 14.7% | 0.538% | 5.04% | > 20.6 µM | -2.43% | – |
| O=C1CSC(=Nc2ccc(O)cc2)N1c1ccc(O)cc1 | 24.5% | -9.67% | 13.7% | > 20.6 µM | -9.31% | – |
| CCOc1ccc(-c2nnc3sc(-c4ccccc4OC)nn23)cc1 | 18% | -19.8% | 5.75% | > 20.6 µM | -10.9% | – |
| CCCSc1nc(C)c(CC(=O)O)c(=O)[nH]1 | -6.75% | 13% | -1.03% | > 20.6 µM | 11% | – |
